Laboratory results reported in the supplement of paper PMC11417369.
± gives the standard deviation of the averaged measurements. The full ranking holds about 25,000 sequences; the median of “ln(normalized median fluorescence intensity)” is about 8.6, and the highest 2% start at about 10. The full list was thinned out, with the highest values kept by preference.

These sequences were tested on PfAP2-EXP AP2 domain (GST-tagged) (assay: gcPBM binding intensity (ln(normalized median fluorescence intensity)); higher = stronger DNA binding).
Outline: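 Binding intensity is the highest Masliner-normalised natural-log median intensity over replicate spots in either probe orientation. To obtain it, GST-tagged P. falciparum DNA-binding domains made in E. coli were incubated for 1 h on an Agilent 4 × 180k array of primer-extended double-stranded 36-bp intergenic genomic probes plus negative controls. Detection used Alexa488 anti-GST antibody with scanning at 488 nm.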
With ATAAAAAGCTAAAAAGTGCAAAAAGTAAATATTTAA the “gcPBM binding intensity (ln)” value was 9 ± 0.44.
For “ATAATAAAATAAATCACACATAATATAATGTAATAT [CACACA_site6144]”, the “gcPBM binding intensity (ln)” value was 8.44 ± 0.3.
“TATATTAAATATTACACACATACATTTAGTGTCAAA [CACACA_site1990]” was tested, and the “gcPBM binding intensity (ln)” value was 8.35 ± 0.37.
For “AAAAAAAAAAAAAAAAGTACAAAAAAAAAAAAAAAA [XGTACX_site4549]”, the “gcPBM binding intensity (ln)” value was 8.26 ± 0.057.
In the case of “AATATATGTAAATGGACACACACATATATATATATA [CACACA_site9220]”, the “gcPBM binding intensity (ln)” value is reported as 10 ± 0.28.
With “ATATAATAATAAGGCACACAAATTAAAATATAAAAA [CACACA_site3710]” the “gcPBM binding intensity (ln)” value was 8.79 ± 0.35.
In the case of “TCCTTAAAAATCTAAAAAGAAAAAAACATATATTTT [GTGCAC_negctrl_site123]”, the “gcPBM binding intensity (ln)” value is reported as 8.04 ± 0.45.
“AATAATATCATTTAGACACACACTCTTACAATATGT [CACACA_site8832]” was tested, and the “gcPBM binding intensity (ln)” value was 8.61 ± 0.45.
“ATTATATAATTGTCTTCACACACACCGATATATATA [CACACA_site8883]” was tested, and the “gcPBM binding intensity (ln)” value was 8.93 ± 0.51.
“AATTATATACATAAGTGTACATAATATATAAACATA [XGTACX_site793]” was tested, and the “gcPBM binding intensity (ln)” value was 8.31 ± 0.28.
For “TATATATATATATATATACACACTTGTGCAGAATAT [CACACA_site2216]”, the “gcPBM binding intensity (ln)” value was 10.2 ± 0.41.
With “CATAATATATATTGAGCATGCTACTATTGTTAGAAA [TGCATGCA_site740]” the “gcPBM binding intensity (ln)” value was 9 ± 0.31.
With “TATAAACATAAATATACACACAAACATATATGTATT [CACACA_site8324]” the “gcPBM binding intensity (ln)” value was 8.51 ± 0.42.
“AAAAAAAAAGAAAAATGTACATACATAAATATATAT [XGTACX_site5664]” was tested, and the “gcPBM binding intensity (ln)” value was 8.57 ± 0.45.
“TATATATATATATATACACACATATATATATTTATA [CACACA_site627]” was tested, and the “gcPBM binding intensity (ln)” value was 10.3 ± 0.18.
For “ATATATATATATATATGTACACATATATATACTCAC [XGTACX_site8043]”, the “gcPBM binding intensity (ln)” value was 10 ± 0.4.
With “CCACTATATAAAATCACACATTTATATTATACATAT [CACACA_site4570]” the “gcPBM binding intensity (ln)” value was 8.43 ± 0.4.
In the case of “AAAAAAAAAAAAAAGACACACATATATATATATATA [CACACA_site633]”, the “gcPBM binding intensity (ln)” value is reported as 10 ± 0.31.
For “TATTATATATATGTTGACATATTTGTACACTCCACT [TGCATGCA_negctrl_site200]”, the “gcPBM binding intensity (ln)” value was 8.79 ± 0.61.
In the case of “TTTTTATATGTTAAGTGTACGTTTACATTTTATACT [XGTACX_site3485]”, the “gcPBM binding intensity (ln)” value is reported as 8.63 ± 0.36.
“ATAAATAAGATATATACACACATATCTATACATATT [CACACA_site6369]” was tested, and the “gcPBM binding intensity (ln)” value was 8.28 ± 0.49.
For “ATATATTTTATACATACACACATATATATATTTTTT [CACACA_site3940]”, the “gcPBM binding intensity (ln)” value was 8.66 ± 0.33.
For “TATATATATGTATGATGTACATATATGCATATATAT [XGTACX_site3399]”, the “gcPBM binding intensity (ln)” value was 8.54 ± 0.23.
With “TTTGTGTAAAGAATCAGTACATATAATATATATATA [XGTACX_site1972]” the “gcPBM binding intensity (ln)” value was 9.34 ± 0.33.
In the case of “CATACATACATACATACATGCATACATACATACATA [TGCATGCA_site218]”, the “gcPBM binding intensity (ln)” value is reported as 9.3 ± 0.26.
In the case of “GTTTTTATCATATCATGTACGTATTTTATTTTTTTT [XGTACX_site8643]”, the “gcPBM binding intensity (ln)” value is reported as 9.03 ± 0.32.
“CATATTCCCCCCCACACACACACACGCATACATACC [CACACA_site7148]” was tested, and the “gcPBM binding intensity (ln)” value was 11.1 ± 0.19.
“TATTTATTGTGATACTACTATTATTTTATGATTAAA [CACACA_negctrl_site284]” was tested, and the “gcPBM binding intensity (ln)” value was 8.44 ± 0.42.
In the case of “CATATTTTGAACTTCACACATATATATATATATATA [CACACA_site4228]”, the “gcPBM binding intensity (ln)” value is reported as 10.2 ± 0.3.
“TTAAAACCAAAACACAGTACATATATATATATATAT [XGTACX_site5668]” was tested, and the “gcPBM binding intensity (ln)” value was 10.3 ± 0.23.
For “TATATATATAAATACACACACACACCCCAAAGCGTA [CACACA_site4211]”, the “gcPBM binding intensity (ln)” value was 9.18 ± 0.46.
With “ATAATACGAATTTGTAGTACATTTATAATAACATGA [XGTACX_site2614]” the “gcPBM binding intensity (ln)” value was 8.37 ± 0.17.
“TATTATATATTAAATGCATGTAAAAATAATATTAAA [TGCATGCA_site643]” was tested, and the “gcPBM binding intensity (ln)” value was 9.24 ± 0.44.
In the case of “TATATATTATAAAAGAGTACAGAAAGAAAAAAAAAT [XGTACX_site8305]”, the “gcPBM binding intensity (ln)” value is reported as 9.12 ± 0.59.
With “ATAGATATACATATCACACATATATATATATATATA [CACACA_site4985]” the “gcPBM binding intensity (ln)” value was 10.2 ± 0.23.
In the case of “ATATATATATATATATGTACATATTATTCTCATTGT [XGTACX_site6259]”, the “gcPBM binding intensity (ln)” value is reported as 9.88 ± 0.28.
“AAAAGGAAAAATATCACACATATATATATATATATA [CACACA_site5586]” was tested, and the “gcPBM binding intensity (ln)” value was 10.2 ± 0.34.
In the case of “TTAGGCAAGGCGGGGGGTACGTTTTTATATAATTAT [XGTACX_site8029]”, the “gcPBM binding intensity (ln)” value is reported as 10.7 ± 0.18.
“AGTATACAGATATATACACACATATATATATATATA [CACACA_site4323]” was tested, and the “gcPBM binding intensity (ln)” value was 10 ± 0.41.
With “ATCTTTCCTATTTGTAGTACAAAAAAAAAAAAAAAA [XGTACX_site5485]” the “gcPBM binding intensity (ln)” value was 8.44 ± 0.18.
In the case of “AATACAATATAAAGGTGTACATATATATATATATAT [XGTACX_site68]”, the “gcPBM binding intensity (ln)” value is reported as 10.1 ± 0.48.
“TATAAAATAAAAGTAAATATATATATATATATATAT [TGCATGCA_negctrl_site208]” was tested, and the “gcPBM binding intensity (ln)” value was 10.1 ± 0.3.
With “ATATATATATATATATGTACATATATTTATTTATTG [XGTACX_site6267]” the “gcPBM binding intensity (ln)” value was 10.2 ± 0.3.
For “GTAATCCACAAACACACACACATACACATATATATA [CACACA_site2728]”, the “gcPBM binding intensity (ln)” value was 8.78 ± 0.34.
